Screens: PubChem, National Center for Advancing Translational Sciences (NCATS)
This is a sample that favours compounds with a hit; in the whole collection about 0.4% have one here.
FMDV Renilla: Primary qHTS Assay for Foot and Mouth Disease Virus Antivirals against NCGC Sytravon and CBC Compound Libraries: Renilla Luciferase Signal; 120,000 tested, 0.32% active; FMDV replicon cells, Renilla luciferase signal; AID 1745857, 2022; Potency, µM (highest dose often 57.5 µM), for inactives: at the highest dose activity change, negative = inhibition, usual class: inhibitors; note: nearly all actives have a fitted effect of over 55% in size
FMDV antiviral: Primary qHTS Assay for Foot and Mouth Disease Virus Antivirals against NCGC Sytravon and CBC Compound Libraries: Firefly Luciferase Signal | 120,000 tested, 0.23% active | Potency, µM (titrated, usually from 57.5 µM), for inactives: at the top dose activity change, negative = inhibition, usual class: inhibitors | FMDV antiviral cell assay, firefly luciferase signal | AID 1745856, 2022; note: nearly all actives have a fitted effect of over 60% in size
Numbers without * were called inactive; ? = inconclusive; [ ] = remark or other dose. Calls come from the whole dose curve. % is set by controls: 0 for no effect and ±100 for the full control effect; potency is the fitted concentration of half-maximal effect.

SMILES | FMDV Renilla | FMDV antiviral
CCCNc1nc(-c2[nH]c(C)c(C(C)=O)c2C)cs1 | 175% | 91%
O=S(=O)(Nc1nc2ccccc2nc1Nc1ccc(F)cc1)c1ccc(F)cc1 | 3.5µM* | 2.5µM*
CCOC(=O)c1ccoc1COC(=O)c1[nH]c(C)c(C(=O)OC)c1C | 11% | 0%
CCc1ccccc1NC(=O)c1ccc(Cn2nc(N3CCN(c4ccccc4)CC3)ccc2=O)o1 | 32µM* | ?
CCOC(=O)c1ccc(NC(=O)c2cnn3c(=O)c4c(n(CC)c23)CCN(Cc2ccc(OC)cc2)C4)cc1 | 8% | -15%
Cc1ccc(S(=O)(=O)N(C)C)cc1NC(=O)c1nn(-c2ccccc2)c(=O)c2ccccc12 | 7% | 0%
Cc1nc2cc(NC(C)c3nc(C(C)C)no3)ccc2o1 (configuration not stated) | 1% | 42%
Cc1nc(C)c(-c2ccc(SCC(=O)Nc3ccc(Br)cc3)nn2)s1 | 2.8µM* | ?
O=C(Nc1ccncc1)C1CCN(c2nc3ccccc3o2)CC1 | 16µM* | ?
c1ccc(Nc2c3c(nc4ccccc24)CCC3)cc1 | -24% | -12%
C=CCOc1ccc(Cl)cc1CNCc1ccccc1 | 17% | 43%
C=C(C)COc1ccc2c(C)c(CC(=O)NCCc3ccc(S(N)(=O)=O)cc3)c(=O)oc2c1 | 3.5µM* | 4µM*
CCc1ccc(-c2nc(COC(=O)c3c(C)nsc3N)cs2)cc1 | 1.4µM* | ?
COc1ccc(N2CCN(C(=O)CCc3c(C)nc4cc(-c5ccc(OC)cc5OC)nn4c3C)CC2)cc1 | -15% | -20%
CC(Sc1nnc(Nc2ccccc2F)s1)C(=O)N1CCc2ccccc21 (configuration not stated) | 19% | 79%
Cc1cccn2cc(CN3CCN(S(=O)(=O)c4ccccc4)CC3)nc12 | -5% | -6%
CSc1ccc(CN(C)C(=O)CSc2nnc(COc3ccc(Cl)cc3)n2C)cc1 | 4µM* | 10µM*
COc1ccc(NC(=O)c2ccc(Cl)cc2)c2cccnc12 | -12% | 43%
O=C(CCCc1c[nH]c2ccccc12)Nc1ccc2ncccc2c1 | 5% | 0%
CCCCOc1ccc(C(=O)NCCc2csc(-c3ccc(OC)cc3)n2)cc1 | 11µM* | 13µM*
O=C(C1CCN(S(=O)(=O)c2cccs2)CC1)N1CCN(c2cccc(Cl)c2)CC1 | -1% | 3%
CNC(=O)c1ccccc1OCc1coc(-c2ccccc2)n1 | 10µM* | ?
CCC1CN(C(=O)N2CCC(C(=O)NCc3ccccc3C)CC2)c2ccccc2O1 (configuration not stated) | 17% | -14%
COc1ccc(NC(=O)COc2ccc(Cl)cc2Cl)c2cccnc12 | ? | 2.5µM*
CN(Cc1cccs1)C(=O)Cc1n[nH]c(=O)c2ccccc12 | -1% | 15%
SMILES | FMDV Renilla | FMDV antiviral
Cc1cc(C)c2c(=O)n(Cc3ccc(Cl)cc3)c(=O)n(-c3ccccc3)c2n1 | -8% | -3%
Cc1ccc(N2C(=O)CSC23C(=O)N(CC(=O)Nc2ccc(C(C)C)cc2)c2ccccc23)cc1C (configuration not stated) | -27% | ?
Cc1cccc(NC(=O)/C(C#N)=C/c2cc(C(C)(C)C)c(O)c(C(C)(C)C)c2)c1C | 6.3µM* | ?
Cc1sc(NC2CCCC2)nc1-c1ccc(NS(C)(=O)=O)cc1 | 5% | 0%
CCCOc1cccc(C(=O)Nc2ccc(-c3cc4ccccc4oc3=O)c(C)c2)c1 | -14% | 3%
Cc1ccc(NS(=O)(=O)c2ccc(-c3cnc(C4CC4)o3)cc2)cc1F | 135% | -26%
Cc1ccc(C2=NC(C(F)(F)F)(C(F)(F)F)c3c(n(-c4ccccc4)c(=O)[nH]c3=O)N2)cc1 | 3% | 5%
CCN(CC)c1ccc(NC(=O)c2sc3nc4c(cc3c2N)CN(C)CC4)cc1 | 4% | 23%
COc1ccc(Cl)cc1-n1c(/C=C/c2cccc3ccccc23)nc2ccccc2c1=O | 24% | -23%
COc1cc(/C=C(/C#N)C(=O)c2ccccc2)cc(Cl)c1O | 2% | 3%
COc1ccc(CN2CCc3c(c(=O)n4ncc(C(=O)N5CCN(c6ccccc6OC)CC5)c4n3C)C2)cc1 | 1.8µM* | 2.8µM*
CCCCCCCCSc1ccc(C(C)=O)cc1 | -17%[1.06 µM] | 0%
O=C(c1cc(=O)c2ccccc2o1)N(Cc1ccc(Cl)cc1)Cc1ccco1 | 42% | -20%
CC(C)CCn1c(C2CC(=O)N(Cc3ccc(F)cc3)C2)nc2ccccc21 (configuration not stated) | 18µM* | 18µM*
O=C(CN1C(=O)c2ccccc2S1(=O)=O)c1ccc(F)cc1 | 13% | 11µM*
CCCC(C)NC(=O)CCc1ccc(-c2ccc(OC)cc2)o1 (configuration not stated) | 3% | 44%
c1ccc2c(NCc3ccc4c(c3)OCO4)nc(-c3ccncc3)nc2c1 | 41% | 0%
Cc1nc(CN2CCN(S(=O)(=O)c3ccccc3Cl)CC2)cs1 | -5% | -11%
O=C(COc1ccc2c(-c3ccc(F)cc3)noc2c1)OCc1ccccc1 | 1% | 2.8µM*
Cc1cc(C)c(NC(=O)CNC(=O)c2nccnc2N)c(C)c1 | -1% | 17%
Cc1ccc(NC(=O)C2CCCN2S(=O)(=O)c2ccc3c(c2)CCCC(=O)N3)cc1C (configuration not stated) | 28µM* | 35µM*
